TbPYK inhibitor: inhibitors of Trypanosoma brucei pyruvate kinase; 410,000 compounds, 0.12% hits; Potency, µM (top dose mostly 76.8 µM), inactives show at the highest dose activity, negative = inhibition, actives largely listed as inhibitors; AID 624173; TbPYK enzyme, Kinase-Glo Plus ATP luminescence, 45 min; Q57TT1; further: on the % scale 0 is the no-effect control and ±100 the full control effect; nearly all actives have a fitted effect of over 50% in size
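Activity of T. brucei pyruvate kinase was followed by Kinase-Glo Plus luminescence after the enzyme reacted 45 min at room temperature with 130 uM ADP (final) and substrate. Test compounds were added before ADP at multiple concentrations.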
NS1 inh: inhibitors of influenza NS1 protein function | 270,000 compounds, 0.4% hits | Potency, µM (titrated, usually from 46.1 µM), for inactives: at the highest dose activity, positive = more growth | AID 2326; calls by dose curve; further: actives are rising curves; nearly all actives have a fitted effect of over 50% in size
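S. cerevisiae expressing influenza A NS1, grown in glucose, washed, then diluted 1:100 into pH 6.0 -URA galactose medium with 23 nl compound. Growth recovery read as OD600; NS1-free strain serves as control.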
LmPK inhibitor: blocks Leishmania mexicana pyruvate kinase activity. Q27686. purified LmPK, Kinase-Glo ATP luminescence, 1 h. Potency, µM (doses to about 57.5 µM), without a hit: at the highest dose activity change, negative = inhibition, actives largely listed as inhibitors. 290,000 compounds, 0.37% hits. AID 1721; further: on the % scale 0 is the no-effect control and ±100 the full control effect
Target sequence (Q27686 whole entry, looked up): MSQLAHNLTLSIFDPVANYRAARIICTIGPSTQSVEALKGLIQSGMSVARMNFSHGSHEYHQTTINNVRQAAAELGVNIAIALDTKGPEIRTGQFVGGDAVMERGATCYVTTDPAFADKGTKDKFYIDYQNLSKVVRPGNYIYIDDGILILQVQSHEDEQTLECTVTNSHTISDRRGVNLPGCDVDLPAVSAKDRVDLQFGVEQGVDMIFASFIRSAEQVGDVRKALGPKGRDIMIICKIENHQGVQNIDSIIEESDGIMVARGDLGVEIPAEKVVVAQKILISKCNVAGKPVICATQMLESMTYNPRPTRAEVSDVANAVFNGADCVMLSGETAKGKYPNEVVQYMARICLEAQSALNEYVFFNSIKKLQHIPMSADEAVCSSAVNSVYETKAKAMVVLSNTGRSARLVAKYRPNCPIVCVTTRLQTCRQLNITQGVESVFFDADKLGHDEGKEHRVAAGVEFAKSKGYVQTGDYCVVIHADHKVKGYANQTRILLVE
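Kinase-Glo luminescence read after 1 h RT reaction of 0.1 nM LmPK with 0.5 mM PEP and 0.1 mM ADP. Activity scaled between uninhibited and enzyme-free controls.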
AMA1 RON2 block: disrupts binding of P. falciparum AMA1 to RON2 | Potency, µM (titrated, usually from 58.2 µM), without a hit: at the highest dose activity change, negative = inhibition, usual class: inhibitors | AlphaScreen AMA1-biotinylated RON2 peptide binding | AID 720542 | 360,000 compounds, 0.2% hits;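 further: 0% = vehicle wells and -100% = peptide control; nearly all actives have a fitted effect of over 45% in size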
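AMA1 (3D7) with his tag at 25 nM final met compounds first, then biotinylated RON2 peptide at 25 nM; detection used donor plus acceptor beads, 10 µg/mL apiece, read by AlphaScreen after 30 min at room temperature.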
RE007 growth inh: less growth of the S. pombe RE007 Vpr strain; 360,000 compounds, 0.21% hits; Potency, µM (series often up to 92.2 µM), without a hit: at the top dose activity change, negative = less growth, most hits filed as inhibitors; S. pombe RE007 Vpr strain, BacTiter-Glo ATP luminescence, 24 h; active means well fitted falling curve with a large enough effect; inconclusive means small, poorly fitted or top-dose-only effect; inactive means no such curve, though single readings can be large or run the other way; further: on the % scale 0 is the no-effect control and ±100 the full control effect; nearly all actives have a fitted effect of over 50% in size
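Fission yeast RE007 carrying one integrated HIV-1 vpr copy, seeded at OD 0.01 in PMG+AL medium with 23 nL pinned compound. Grown 24 h at 30 degrees; viability read by BacTiter-Glo luminescence after 5 min.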
Numbers without * were called inactive; ? = inconclusive; . = not tested or not shown; [ ] = remark or other dose. In the library only some 0.92% were active in any assay of this set; here they are far more common. Unless noted, the call rests on the fitted dose curve; in most records, active means well fitted curve in the direction sought with a large enough effect; inconclusive means small, poorly fitted or top-dose-only effect, or another doubt; inactive means no such curve, though single readings can be large; an effect the other way counts as inactive or inconclusive. Potency means the concentration at half of the fitted maximal effect.

SMILES	TbPYK inhibitor	NS1 inh	LmPK inhibitor	AMA1 RON2 block	RE007 growth inh
Cc1cccc(-n2c(-c3csc4ccccc34)n[nH]c2=S)c1	?	9%	?	27%	-12%
Cc1cc(O)c2c(c1)OC1(C)CCC3C(C)(C)CCCC34COC2C14 (stereo unspecified)	2%	.	.	.	.
CCN1CCCc2cc(CN(CCN3CCOCC3)C(=S)Nc3ccc(C)cc3)ccc21	1%	.	0%	-18%	-14%
CCn1c(C(c2ccccc2)c2ccccc2)n[nH]c1=S	8.9µM*	7%	-18%	38%	9%
CN(C)c1ccc(N=Nc2ccccc2C(=O)OCC(=O)N2CCCCCC2)cc1	1%	-19%	1%	18µM*	-5%
CC(C)Cn1c(-c2csc3ccccc23)n[nH]c1=S	?	-2%	14µM*	24%	11%
S=C(NNc1ccc2ccccc2c1)NC1CCCCC1	-1%	-13%	0%	16µM*	-11%
O=Cc1ccccc1C=O	5%	.	.	.	.
COC1=C(Nc2ccc(O)cc2)C(=O)c2ccccc2C1=O	-20%	-14%	-20%	?	-28%
COc1cc([N+](=O)[O-])c(OC)cc1SCc1n[nH]c(=S)n1-c1ccc(C)cc1	2.5µM*	-4%	?	50%	-3%
O=C(N/N=C1\CCc2ccccc21)c1ccccc1O	-10%	-2%	13µM*	-8%	-5%
C[C@H](c1ccccc1)N1CCN([C@@H](C)c2ccccc2)CC1	.	-3%	.	.	.
CCN(CC)C(=O)c1c(C)[nH]c(=S)c(C#N)c1-c1ccco1	5.6µM*	.	52%	50%	19%
O=C1CN2CCN(CC2)CC(=O)Nc2ccc(cc2)S(=O)(=O)c2ccc(cc2)NC(=O)CN2CCN(CC2)CC(=O)Nc2ccc(cc2)S(=O)(=O)c2ccc(cc2)N1	.	25%	.	.	.
S=c1[nH]nc(CCc2ccccc2)n1Cc1ccccc1	4µM*	6%	8.9µM*	83%	0%
CC(C(=O)O)c1ccc2c(c1)CC(=O)c1ccccc1S2 (stereo unspecified)	-1%	.	.	.	.
Oc1[nH]c(=S)sc1C=C1N=c2ccccc2=N1	?	1%	16µM*	19%	4%
OC(COC(c1ccc(Cl)cc1)c1ccc(Cl)cc1)CN1CCN(c2ccccn2)CC1 (stereo unspecified)	-5%	-57%	4%	28µM*	-11%
CCNC1=C(Cl)C(=O)c2ccccc2C1=O	-4%	?	19%	-21%	16µM*
CCOc1ccc(NC2=C(OC)C(=O)c3ccccc3C2=O)cc1	5%	-10%	-16%	8.9µM*	-27%
C=CC(=O)Nc1cc2c(Nc3ccc(F)c(Cl)c3)ncnc2cc1OCCCN1CCOCC1	-8%	.	.	.	.
CCCC(=O)O[C@]1(C(=O)COC(=O)CC)[C@@H](C)C[C@H]2[C@@H]3CCC4=CC(=O)C=C[C@@]4(C)[C@@]3(F)[C@H](O)C[C@@]21C	6%	.	.	.	.
O=C(O)CSC1CC(=O)N(c2ccc(Cl)c(Cl)c2)C1=O (stereo unspecified)	7%	-23%	1%	-1%	11µM*
Clc1ccccc1C(Nc1cnccn1)Nc1cnccn1	.	-3%	.	.	.
O=C(O)c1ccc2c(c1)C(=O)/C(=C/c1ccccc1)C2=O	35µM*	18%	0%	0%	3%
SMILES	TbPYK inhibitor	NS1 inh	LmPK inhibitor	AMA1 RON2 block	RE007 growth inh
CCCCNc1ccc(C(=O)OCCN(CC)CC)cc1	4%	.	.	.	.
Oc1cc2c(cc1O)[C@H]1c3ccccc3CN[C@@H]1CC2	.	.	4.5µM*	.	.
Cc1ccc2nc(-c3ccccc3)cn2c1	25µM*	-45%	7.1µM*	9%	45µM*
Cc1nc2nc(-c3ccc(Cl)cc3)cn2nc1C	-3%	1%	?	-4%	-14%
CCOc1ccc(N=Cc2c(C)[nH]n(-c3nc4ccccc4[nH]3)c2=O)cc1	?	-4%	22µM*	56%	4µM*
C/C(=N\NC(=O)c1ccc2c(c1)OCCO2)c1ccccc1	?	-1%	11µM*	6%	7%
Cc1occc1C(=O)N/N=C/c1cnn(C)c1C	-16%	20%	16µM*	32%	1%
CCCCC1=CC2=CC(=O)C(C)(OC(=O)CC)C(=O)C2=CN1CCCN(CC)CC (stereo unspecified)	.	.	-1%[11.5 µM]	.	.
C[C@H]1Cc2c(COc3ccccc3)nc3c(c2CO1)CN(S(=O)(=O)c1ccc2c(c1)OCCN2C)CC3	.	.	-2%[11.5 µM]	.	.
CCN1C(=O)/C(=C2\C=Cc3ccccc3N2CC)SC1=S	-7%	7%	-16%	1.2µM*	-4%
Cc1ccc(NC(=O)c2cc(-n3cnnc3)ccc2Cl)cc1	-1%	-4%	0%	23%	20%
CCOC(=O)CCC(=O)OC1C(OC2C(C)C(OC3CC(C)(OC)C(O)C(C)O3)C(C)C(=O)OC(CC)C(C)(O)C(O)C(C)C(=O)C(C)CC2(C)O)OC(C)CC1N(C)C (stereo unspecified)	2%	.	.	.	.
CCCCCC(O)CCc1n[nH]c(=S)n1-c1ccccc1 (stereo unspecified)	4.5µM*	-11%	?	90%	0%
Cc1ccc(/C=C/c2nc3ccccc3s2)s1	-2%	-4%	28µM*	165%	?
NCCc1c[nH]c2ccc(OC(=O)C(=O)O)cc12	.	-3%	.	.	.
Cc1ccc(S(=O)(=O)O/N=C2\CCCc3ccccc32)cc1	13%	-1%	0%	11%	5%
O=C(Nc1ccccn1)c1ccc2c(c1)OCO2	-23%	.	14µM*	-8%	-16%
O=C(c1ccc([N+](=O)[O-])o1)N1CCc2ccccc21	-8%	-68%	-2%	-14%	-9%
Cc1ccc(NC(=O)N2CCCc3ccccc32)cc1	-2%	-2%	2%	3%	-2%
COc1cccc2cc(C(=O)Nc3ccc(CC(=O)O)cc3)c(=O)oc12	0%	.	.	.	.
CCCCc1nc2c(c3c1C[C@H](C)OC3)CN(S(=O)(=O)CCCC)CC2	.	.	0%[11.5 µM]	.	.
Cc1ccc(-c2cc3nc(C)cc(NCc4ccco4)n3n2)cc1	1%	-44%	28µM*	9%	?
N#CSCC(=O)c1cccc2ccccc12	-15%	-20%	2%	-2%	?
CCC1=C(C[C@H]2NCCc3cc(OC)c(OC)cc32)C[C@H]2c3ccccc3CCN2C1	.	-6%	.	.	.
c1ccc2cc(NCNc3ccc4ccccc4c3)ccc2c1	.	-40%	.	.	.
Cc1ccc(-n2c(C)n[nH]c2=S)cc1	?	0%	-10%	-14%[11.6 µM]	0%
O=C1C2C(C(=O)N1/N=C/c1ccc(N3CCCCC3)o1)C1C=CC2C12CC2 (stereo unspecified)	25µM*	18%	-9%	8%	0%

Assay outcomes from PubChem BioAssay.
